The campaign covered roughly 410,000 compounds. About 7,200 (1.8%) were called active. Where a call stands in place of a potency, no number is given. About 7% were inconclusive and are not listed. Many of the other results were omitted from the sample, so actives are more common in it than they were. A number with no mark means an inactive call. The call rests on the fitted dose curve; in most records, active means well fitted activation curve with a large enough effect; inconclusive means small, poorly fitted or top-dose-only effect, or another doubt; inactive means no such curve, though single readings can be large or run the other way.
Potency means the concentration at half of the fitted maximal effect.

The test in a line: qHTS of TDP-43 Inhibitors. Further: nearly all actives have a fitted effect of over 50% in size. As to conditions: TDP-43 expressing yeast growth rescue, BacTiter-Glo, 24 h; series mostly up to 46.1 µM. The method in brief:
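Yeast cells expressing TDP-43 under galactose induction are exposed to compounds for 24 hr at 30 deg C. BacTiter-Glo luminescence measures growth, so protective compounds score as activators.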
(qHTS replaces the single test concentration by a dilution series.)
Consider `CCCn1c2ccccc2c2cnn(CC(=O)N(CC)c3cc(C)ccc3C)c(=O)c21`, for which the Potency entry was “inactive”.

Regarding `Cc1cccc(N2CCN(C3=C(c4ccccc4)C(=O)c4ccccc43)CC2)c1C`, the Potency result was “inactive”.

In the case of `O=C(COC(=O)/C=C/c1ccc2c(c1)OCO2)NC1CCS(=O)(=O)C1` (configuration not stated), the Potency entry is “inactive”.

`O=C1NC(c2cc3c(cc2Cl)OCO3)Oc2ccccc21` (configuration not stated): the Potency was 22.4 µM (active).

Consider `Cn1c(=O)c([N+](=O)[O-])c(Oc2ccccc2)c2ccccc21`, for which the Potency entry was “inactive”.

Take `CCOc1ccccc1C(=O)Nc1ccc2c(c1)N(C)C(=O)c1ccccc1S2`: the Potency entry is “inactive”.

Take `O=C(COc1ccccc1Cl)Nc1ccc2nc(SCC(=O)N3CCCC3)sc2c1`: the Potency entry was “inactive”.

On to `CCc1ccc(Nc2nn3c(=O)c4cc5c(cc4nc3s2)OCO5)cc1`, for which the Potency entry is “inactive”.

`CCOC(=O)C1CCCN(C(=O)C2CCN(c3nnc(-n4cccc4)s3)CC2)C1` (configuration not stated): the Potency result was “inactive”.

With `O=C(Nc1ccc(S(=O)(=O)N2CCC(c3nc4ccccc4s3)CC2)cc1)c1ccccc1F`, the Potency result is “inactive”.

On to `Cc1cccc(NC(=O)CSC(N)=O)c1C`, for which the Potency entry was “inactive”.

As to `COC(=O)c1scc(-c2ccc(C)cc2)c1S(=O)(=O)Nc1cc(Cl)c(OC)cc1OC`, the Potency entry was “inactive”.

In the case of `Clc1cccc(Cc2c(-c3cccc(Cl)c3)nc3ccc(Cl)cn23)c1`, the Potency was 12.6 µM (active).

Turning to `CCOC(=O)CN1C(C(=O)c2ccccc2)=C(OC(=O)C(C)(C)C)c2ccccc2S1(=O)=O`, the Potency result was “inactive”.

Consider `CCCCC12CN3CC(C)(CN(C1)C3c1ccc(O)c(OC)c1)C2=O` (configuration not stated), for which the Potency result is “inactive”.

Consider `CCOc1ccc(CNC(=O)c2cc(=O)[nH]c3ccc(S(=O)(=O)N4CCCCC4)cc23)cc1`, for which the Potency result is “inactive”.

With `CCS(=O)(=O)N1CCC(n2c(C)nc3cccnc32)CC1`, the Potency result was “inactive”.

With `CCOc1ccc(C2=CC(c3ccccc3)n3ncnc3N2)cc1` (configuration not stated), the Potency was 17.8 µM (active).

Take `COc1ccccc1-c1cc(C(F)(F)F)nc(S(=O)(=O)CCCC(=O)Nc2cc(C)ccc2O)n1`: the Potency entry is “inactive”.

`COC(=O)c1ccccc1NC(=O)CSc1n[nH]c(-c2ccncc2)n1`: the Potency entry was “inactive”.

In the case of `COc1ccc(N2CCN(C(=O)CCSCc3ccccc3F)CC2)cc1`, the Potency result is “inactive”.

In the case of `CCCCCc1ccc(-c2ccc(OCC)cc2)nc1`, the Potency was 12.6 µM (active).

As to `CCCCNc1c(-c2ccc(OC)c(Sc3ccc(OC)cc3)c2)nc2ccc(Cl)cn12`, the Potency was 17.8 µM (active).

On to `Clc1ncn(CCOc2ccccc2)c1Cl`, for which the Potency is 17.8 µM (active).

On to `COc1ccc(OC)c(CCNC(=O)CCCn2c(=O)c3cccn3c3cccnc32)c1`, for which the Potency result is “inactive”.

In the case of `COCCNc1ncnc2c1c(-c1ccccc1)cn2-c1ccc(C)c(Cl)c1`, the Potency is 12.6 µM (active).

In the case of `COc1ccccc1CNC(=O)c1cc(-c2cc(Cl)ccc2C)n[nH]1`, the Potency result is “inactive”.

As to `Cc1cc(NC(=O)CC(C)C)cc(-c2nc3ncccc3o2)c1O`, the Potency result is “inactive”.

Turning to `Cc1cc(C)cc(OC(C)C(=O)Nc2nc3c(s2)CCCC3)c1` (configuration not stated), the Potency entry is “inactive”.

`Cc1cccc(-n2ncc(C(=O)N3CCC(C)CC3)c2C2CCN(C(=O)OC(C)(C)C)CC2)c1`: the Potency result is “inactive”.

In the case of `CCc1noc(C)c1C(=O)Nc1nc(-c2ccccc2)cs1`, the Potency was 11.2 µM (active).

In the case of `CCCN1CCN(CCCNC(=O)c2cnn(-c3ccc(C)cc3)c2-n2cccc2)CC1`, the Potency entry is “inactive”.

Take `CCOc1cccc(NC(=O)c2ccc(F)c(S(=O)(=O)N(CC)c3cccc(C)c3)c2)c1`: the Potency result is “inactive”.

For the compound `O=C(CSc1ccccc1)Nc1cccc(S(=O)(=O)N2CCOCC2)c1`, the Potency result was “inactive”.

As to `O=C(NCc1ccc(Cl)cc1)C1CCN(S(=O)(=O)c2cccs2)CC1`, the Potency entry was “inactive”.

For `CCCOc1ccc(F)cc1-c1cc(C(=O)Nc2ccc(F)c(Cl)c2)[nH]n1`, the Potency was 8.91 µM (active).

For `Cc1ccc(C(=O)Nc2ccc(C(=O)O)cc2)cc1S(=O)(=O)Nc1ccccc1`, the Potency result is “inactive”.

With `Cc1cccc(NC(=O)Cn2cc(S(=O)(=O)Cc3ccccc3Cl)c3ccccc32)c1`, the Potency entry was “inactive”.

Turning to `NNC(=O)CSc1nnc(-c2ccccc2)n1-c1ccccc1`, the Potency result is “inactive”.

In the case of `COC(=O)c1ccc2nc(-c3ccc(C)cc3)c(Cc3ccc(OC)cc3C)n2c1`, the Potency entry was “inactive”.

For `Cc1ccc(Nc2nc3ccccc3nc2-n2nc(C)cc2C)c(Cl)c1`, the Potency result is “inactive”.

On to `O=C(NCCCN1CCN(c2cccc(Cl)c2)CC1)c1nnc(Cc2ccc(F)cc2Cl)o1`, for which the Potency entry was “inactive”.

In the case of `Cc1cccc(N2CCN(C(=O)c3oc(=O)c4ccccc4c3-c3ccccc3)CC2)c1C`, the Potency result was “inactive”.

In the case of `COc1ccc(CCNc2nc(-c3ccc(Cl)cc3)cc(C(F)(F)F)n2)cc1OC`, the Potency entry is “inactive”.

As for `Fc1ccc(-c2nn(-c3ccccc3Cl)c3c2cnc2ccccc23)cc1`, the Potency result is “inactive”.

Turning to `OCc1cnc(SCc2ccc(F)cc2)n1Cc1ccc(F)cc1`, the Potency result is “inactive”.

On to `O=C(COC(=O)c1ccc(Oc2ccccc2)cc1)Nc1nnc(-c2ccccc2)o1`, for which the Potency is 22.4 µM (active).

As for `Cc1ccc(Cn2c(C)c(C(=O)NCc3ccccc3C(F)(F)F)sc2=O)cc1`, the Potency is 15.8 µM (active).

On to `CCOC(=O)Cc1csc(SCc2cc(=O)oc3cc(O)ccc23)n1`, for which the Potency result was “inactive”.

On to `CCC(=O)N1CCc2cc(S(=O)(=O)NC(C(=O)Nc3ccc(C(C)=O)cc3)C(C)C)ccc21` (configuration not stated), for which the Potency entry was “inactive”.

For `Cc1nnc(SCC(=O)NCc2ccccc2Cl)c2nn(-c3ccccc3)c(C)c12`, the Potency entry is “inactive”.

As for `Cc1cc(C)c(NC(=O)c2cc3sc(Cl)cc3n2C)c(C)c1`, the Potency entry was “inactive”.

As for `COc1ccc(Br)cc1CN(C)CC(=O)Nc1cc([N+](=O)[O-])ccc1OC`, the Potency entry is “inactive”.

For `NS(=O)(=O)c1ccc2nc(NC(=O)COc3ccccc3)sc2c1`, the growth rescue (activation) was 24% [at 9.22 µM].

`OC(COCC1COc2ccccc2O1)CN1CCN(c2ccc(F)cc2)CC1` (configuration not stated): the Potency result was “inactive”.

For the compound `CC(C)Cn1cnc2c(SCc3ccc(Cl)cc3)nc(N)nc21`, the Potency result is “inactive”.

Turning to `Cc1c(Cl)cccc1NC(=S)N(Cc1ccccc1)Cc1cccnc1`, the Potency entry is “inactive”.

As for `Cc1nnc(NC(=O)CSc2nc3c([nH]c4ccccc43)c(=O)n2-c2cccc(Cl)c2)s1`, the Potency result is “inactive”.

Turning to `CCCn1c(C2CCCN2c2nc(-c3ccc(OC)cc3)cs2)nc2ccccc21` (configuration not stated), the Potency result is “inactive”.

Consider `CCOCCCNC(=O)c1cc2c(=O)n3ccccc3nc2s1`, for which the Potency entry was “inactive”.

Regarding `Nc1cccc(-c2cc(-c3ccccc3)nc(-c3cccc(N)c3)n2)c1`, the Potency is 14.1 µM (active).

As to `CCOC(=O)c1ccc(N2C(=O)CC(N3CCN(C(=O)c4ccccc4)CC3)C2=O)cc1` (configuration not stated), the Potency result was “inactive”.

Values taken from PubChem BioAssay AID652104 (National Center for Advancing Translational Sciences (NCATS), 2013).
